NIH3T3 tox: Cytotoxic Profiling in NIH 3T3 Cell Line of Diverse Libraries Using Quantitative High-Throughput Screening; NIH 3T3 viability, CellTiter-Glo ATP luminescence, 48-72 h; Potency, µM (top dose mostly 96.7 µM), actives largely listed as inhibitors; 4.3% of 94,000 active; also: nearly all actives have a fitted effect of over 55% in size
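Cells were seeded at 400 per well, treated with pin-transferred compound, and kept 48 or 72 hr at 37 °C before CellTiter-Glo addition and luminescence imaging of cellular ATP.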
Luciferase inh: Firefly luciferase inhibition profiling of diverse chemical library using quantitative high-throughput screening. Potency, µM (series often up to 115 µM), actives largely listed as inhibitors. purified P. pyralis luciferase, luminescence, biochemical. Luciferin 4-monooxygenase (Photinus pyralis), P08659. 2.5% of 76,000 active; also: nearly all actives have a fitted effect of over 65% in size
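Purified 10nM P. pyralis luciferase with 10uM D-luciferin and 10uM ATP in 50mM Tris acetate pH 7.5, 10mM Mg acetate, 0.01% Tween-20, 0.05% BSA. qHTS titration; luminescence read by CCD imager.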
NPR1 antag: Natriuretic polypeptide receptor (hNpr1) antagonism - Primary qHTS. Atrial natriuretic peptide receptor 1 (Homo sapiens), P16066. HEK293 hNpr1 GloSensor cGMP, ANP-stimulated luminescence. Potency, µM (highest dose often 46.3 µM), most hits filed as inhibitors. 1.6% of 76,000 active; calls by dose curve; also: nearly all actives have a fitted effect of over 60% in size
Target sequence (P16066 whole entry, looked up): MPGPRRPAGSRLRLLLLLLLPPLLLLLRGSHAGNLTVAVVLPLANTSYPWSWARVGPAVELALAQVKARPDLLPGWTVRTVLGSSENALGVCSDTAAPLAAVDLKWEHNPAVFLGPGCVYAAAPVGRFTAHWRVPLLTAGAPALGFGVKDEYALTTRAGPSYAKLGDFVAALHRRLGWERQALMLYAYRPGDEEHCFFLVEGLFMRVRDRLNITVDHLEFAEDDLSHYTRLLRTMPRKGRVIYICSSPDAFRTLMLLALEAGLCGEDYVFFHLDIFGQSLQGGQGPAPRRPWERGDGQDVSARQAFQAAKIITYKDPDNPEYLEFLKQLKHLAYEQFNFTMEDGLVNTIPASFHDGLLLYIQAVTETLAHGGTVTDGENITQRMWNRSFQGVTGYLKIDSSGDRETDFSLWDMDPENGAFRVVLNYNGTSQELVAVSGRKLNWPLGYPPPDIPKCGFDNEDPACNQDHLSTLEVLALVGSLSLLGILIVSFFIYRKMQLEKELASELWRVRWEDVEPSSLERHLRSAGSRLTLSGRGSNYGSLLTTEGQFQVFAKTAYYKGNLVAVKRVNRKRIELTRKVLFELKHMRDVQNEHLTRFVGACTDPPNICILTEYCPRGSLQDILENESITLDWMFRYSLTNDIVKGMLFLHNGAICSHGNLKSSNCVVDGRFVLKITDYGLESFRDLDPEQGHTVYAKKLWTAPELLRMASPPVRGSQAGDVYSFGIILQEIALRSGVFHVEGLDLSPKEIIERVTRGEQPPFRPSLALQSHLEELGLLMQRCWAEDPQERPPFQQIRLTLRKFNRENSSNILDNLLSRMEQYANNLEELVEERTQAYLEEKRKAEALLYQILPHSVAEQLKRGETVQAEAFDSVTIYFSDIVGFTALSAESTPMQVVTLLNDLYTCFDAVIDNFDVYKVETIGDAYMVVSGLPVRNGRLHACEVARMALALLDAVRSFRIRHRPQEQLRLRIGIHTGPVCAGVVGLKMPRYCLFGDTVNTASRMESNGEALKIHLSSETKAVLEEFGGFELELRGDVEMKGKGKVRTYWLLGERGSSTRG
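Compound pre-incubated 30 min at room temperature on GloSensor-loaded HEK293 cells stably carrying hNpr1 and the pGS-40F cGMP biosensor. Stimulation uses hNppA at 0.1 nM final; luminescence is taken at baseline and 20 min post-agonist.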
HEK cytotox: Cytotoxic Profiling in HEK 293 Cell Line of Diverse Libraries Using Quantitative High-Throughput Screening | HEK 293 viability, ATP luminescence (CellTiter-Glo), 48-72 h | Potency, µM (highest dose often 115 µM), usual class: inhibitors | 6.6% of 94,000 active; also: nearly all actives have a fitted effect of over 60% in size
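Read-out: CellTiter-Glo ATP luminescence. Cells: HEK 293, 250 cells/well. Exposure: 48 or 72 hr, 37 degree Celsius.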
Of the large screens only hits and unclear results are named; the others gave an inactive call. In the library only some 11% were active in any assay of this set; here they are far more common. Unless noted, calls follow the shape of the dose curve; as a rule, active = well fitted curve in the direction sought with a large enough effect; inconclusive = small, poorly fitted or top-dose-only effect, or another doubt; inactive = no such curve, though single readings can be large; an effect the other way counts as inactive or inconclusive.

O=C(c1ccc2[nH]ccc2c1)N1CCC2(CC1)Nc1ccccc1NC2=O	HEK cytotox 39.8µM
Cc1nn(-c2ccccc2)c(Oc2ccccc2)c1CCC(=O)NCC1CCCO1 (stereo not given)	NIH3T3 tox inconclusive, HEK cytotox inconclusive
CC(C)c1nc2c(c(-c3ccc(O)cc3)n1)CCN(C(=O)c1ccccc1F)CC2	none (no result: Luciferase inh, NPR1 antag)
CN(Cc1ccsc1)Cc1cccc(C(F)(F)F)c1	none (no result: Luciferase inh, NPR1 antag)
O=C([C@@H]1C[C@H](F)CN1S(=O)(=O)Cc1ccccc1Cl)N1CCc2ccccc2C1	NIH3T3 tox inconclusive
CC1(c2ccccc2)N(Cc2ccccc2)C(=O)OC12CCN(c1cccnc1)CC2 (stereo not given)	NIH3T3 tox 89µM, HEK cytotox 71µM
Cc1cc(Cn2cc3c4c(cccc42)[C@H](CC(C)C)N[C@H](C(=O)NCCN(C)C)C3)no1	NIH3T3 tox 22.4µM, HEK cytotox 35.5µM
Cn1cc(-c2cnc3[nH]cc(CC(=O)NCc4ccncc4)c3c2)cn1	NIH3T3 tox inconclusive
COc1ccc(-c2cn3c(n2)CO[C@@H](CNCc2ccccc2OC)C3)cc1	NIH3T3 tox inconclusive, Luciferase inh inconclusive, HEK cytotox inconclusive
Cc1cccc(OCC(=O)N2CCC(n3cc(-c4nc(-c5ccccc5)no4)nn3)C2)c1 (stereo not given)	NIH3T3 tox 13µM, Luciferase inh inconclusive, HEK cytotox 10µM
CC(C)NC(=O)N1CCCC1C(=O)N1CCC(N2CCCC2=O)CC1 (stereo not given)	none (no result: Luciferase inh, NPR1 antag)
CCCNc1cc(N2CCC(CCC(=O)NCC3CC3)CC2)ncn1	none
CNC(=O)c1cc(C)nc2onc(C3CCCN3C(=O)OC)c12 (stereo not given)	none (no result: Luciferase inh, NPR1 antag)
O=C(c1ccncc1)N1CCC2(CC1)N=C(c1ccccc1)NO2	none
COc1cccc(NC(=O)N2CCOC(CN(CC(C)C)C(=O)c3cccc(OC)c3)C2)c1 (stereo not given)	HEK cytotox inconclusive
O=C(c1n[nH]c2c1CCCC2)N1CCC2(CC1)N=C(c1ccccc1)NO2	Luciferase inh 28µM, HEK cytotox inconclusive
COc1ccccc1CNC[C@H]1Cn2cc(-c3ccccc3OC)nc2CO1	NIH3T3 tox 79.4µM, HEK cytotox 112µM
O=C(NCc1cccc(C(F)(F)F)c1)c1ccc2nc(-c3ccccn3)oc2c1	NIH3T3 tox 39.8µM, HEK cytotox inconclusive (no result: Luciferase inh, NPR1 antag)
CC1(C(=O)NCc2cccnc2)CCc2cnc(Nc3ccccc3)nc21 (stereo not given)	NIH3T3 tox 25µM, HEK cytotox 89µM
CCC(NC(=O)c1ccc2nc(-c3ccc(F)cc3)cn2c1)c1ncc(C)[nH]1 (stereo not given)	NIH3T3 tox inconclusive, Luciferase inh 7.9µM, HEK cytotox inconclusive
Cc1cc(Cn2cc3c4c(cccc42)[C@H](CC(C)C)N[C@H](C(=O)NCCN2CCOCC2)C3)no1	NIH3T3 tox inconclusive, HEK cytotox inconclusive
COc1ccccc1-c1cn2c(n1)CO[C@@H](CNCc1ccc(F)cc1)C2	NIH3T3 tox inconclusive, HEK cytotox 70.8µM
COCCCNC(=O)c1ccc2nnc(-c3ccc(OC(F)(F)F)cc3)n2c1	none (no result: Luciferase inh, NPR1 antag)
O=C(c1ccc(Cl)cc1)N1CCNc2cnc(Nc3cccc(C(F)(F)F)c3)nc2C1	NIH3T3 tox 22µM, NPR1 antag inconclusive, HEK cytotox 32µM
CCOc1ccccc1CN1CCCCCCNC(=O)CC1c1ccccc1 (stereo not given)	NIH3T3 tox 25µM, HEK cytotox 32µM
Cc1c(-c2ccccc2)[nH]c2c(CNC(=O)CCc3nncn3C)cc(Cl)cc12	NIH3T3 tox inconclusive, Luciferase inh 22.4µM, HEK cytotox inconclusive
CN(Cc1ccc(F)cc1)S(=O)(=O)c1cccs1	HEK cytotox 79µM
Cc1nn2c(c1-c1cccnc1N1CCOCC1)N(CCCc1ccccc1)CCC2	NIH3T3 tox inconclusive, NPR1 antag inconclusive, HEK cytotox 50µM
CN(C)Cc1cccc(-c2cc3c(ccn3Cc3ccncc3)c(N3CCOCC3)n2)c1	NIH3T3 tox 39.8µM, HEK cytotox 89.1µM
CC(=O)NC1CCN(C(=O)c2ccc(-c3cccs3)cc2)CC1	none (no result: Luciferase inh, NPR1 antag)
O=C(Nc1cccc(Cl)c1)c1cn2cc(-c3ccc(C(F)(F)F)cc3)sc2n1	none (no result: Luciferase inh, NPR1 antag)
COC1CCN(C(=O)Cc2c[nH]c3ncc(-c4cnn(C)c4)cc23)CC1	NIH3T3 tox 45µM, HEK cytotox inconclusive
Cc1ccc(C2Cn3cnc(C(=O)N4CCC(C(=O)NCc5ccccc5Cl)CC4)c3CO2)cc1 (stereo not given)	Luciferase inh 35µM, HEK cytotox inconclusive
CNC(=O)C1C(=O)NCC12CCN(C(=O)c1ccc(C(C)(C)C)cc1)CC2 (stereo not given)	NIH3T3 tox inconclusive (no result: Luciferase inh, NPR1 antag)
COc1ccccc1Cn1c(=O)c(C(=O)NCC(F)F)nc2cccnc21	none (no result: Luciferase inh, NPR1 antag)
Cc1cc(Cn2cc3c4c(cccc42)[C@H](CC(C)C)N[C@H](C(=O)NCC2CC2)C3)no1	NIH3T3 tox 89.1µM, HEK cytotox 79.4µM
Cn1nc(C(=O)N2CCC3(CC2)N=C(c2ccccc2)NO3)c2ccccc21	Luciferase inh 35µM, HEK cytotox inconclusive
COc1ccnc(-c2nnc3ccc(NC4CCOCC4)nn23)c1	NIH3T3 tox 79.4µM
Cc1noc2c(Nc3ccc(C(N)=O)cc3)cc(-c3cccnc3)nc12	NIH3T3 tox 20µM
COc1ccc(-c2cnc(NC(=O)Cc3ccccc3)c3c2CCO3)cn1	NIH3T3 tox inconclusive
Cc1cc(=O)n(CC(=O)Nc2cccc(Cl)c2)c(N(C)Cc2ccccc2)n1	NIH3T3 tox inconclusive, NPR1 antag inconclusive, HEK cytotox inconclusive
CCC(CC)C(=O)N1CCC(=O)N(CCOC)C[C@H]2COc3ccccc3[C@H]21	HEK cytotox inconclusive (no result: Luciferase inh, NPR1 antag)
Cc1ccc(C2Cn3cnc(C(=O)N4CCC(C(=O)NCCCc5ccccc5)CC4)c3CO2)cc1 (stereo not given)	Luciferase inh 32µM
COCCCn1c(C)cnc1C1CCN(C(=O)Nc2ccc3c(c2)OCCO3)C1 (stereo not given)	Luciferase inh 45µM
COc1cc(NC(=O)CCN2CCCCCC2=O)ccc1NC(=O)C(C)(C)C	none
COc1cccc(-c2cccc(C(=O)N3CCN(C(=O)Cc4ccccn4)CC3)c2)c1	none (no result: Luciferase inh, NPR1 antag)

Screening data: PubChem BioAssay, National Center for Advancing Translational Sciences (NCATS)
